# Like-named read-outs stand apart in the source and are kept apart here.
# Assays:
# Settings in all cases: n = 1
# [1] = test system: CHEK2
# [2] = test system: CIT
# [3] = test system: CLK1
# [4] = test system: CLK2
# [5] = test system: CLK3
# [6] = test system: CLK4
# [7] = test system: CSF1R-autoinhibited
# [8] = test system: CSF1R
# [9] = test system: CSK
# [10] = test system: CSNK1A1L
# [11] = test system: CSNK1A1
# [12] = test system: CSNK1D
# [13] = test system: CSNK1E
# [14] = test system: CSNK1G1
# [15] = test system: CSNK1G2
# [16] = test system: CSNK1G3
# [17] = test system: CSNK2A1
# [18] = test system: CSNK2A2
# [19] = test system: T1, CTK
# T1 construct: gene MATK
# [20] = test system: DAPK1
# [21] = concentration: 1 μM, replicates: in singlicate
# 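Also: KINOMEscan kinase panel screen.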
structure (smiles),measurement,setting,value
Nc1nc(-c2nccs2)c(-c2ccnc3ccccc23)s1 [GW693542],%Inh,[1]; [21],0%
same,%Inh,[2]; [21],44%
same,%Inh,[3]; [21],22%
same,%Inh,[4]; [21],0%
same,%Inh,[5]; [21],0%
same,%Inh,[6]; [21],16%
same,%Inh,[7]; [21],0%
same,%Inh,[8]; [21],0%
same,%Inh,[9]; [21],9%
same,%Inh,[10]; [21],23%
same,%Inh,[11]; [21],40%
same,%Inh,[12]; [21],58%
same,%Inh,[13]; [21],41%
same,%Inh,[14]; [21],9%
same,%Inh,[15]; [21],0%
same,%Inh,[16]; [21],24%
same,%Inh,[17]; [21],0%
same,%Inh,[18]; [21],2%
same,%Inh,[19]; [21],0%
same,%Inh,[20]; [21],0%
O=C(Nc1ccccc1)Nc1cccc(Oc2ccc3nccn3n2)c1,%Inh,[1]; [21],1%
same,%Inh,[2]; [21],100%
same,%Inh,[3]; [21],6%
same,%Inh,[4]; [21],0%
same,%Inh,[5]; [21],0%
same,%Inh,[6]; [21],0%
same,%Inh,[7]; [21],0%
same,%Inh,[8]; [21],99.6%
same,%Inh,[9]; [21],0%
same,%Inh,[10]; [21],59%
same,%Inh,[11]; [21],0%
same,%Inh,[12]; [21],0%
same,%Inh,[13]; [21],0%
same,%Inh,[14]; [21],0%
same,%Inh,[15]; [21],0%
same,%Inh,[16]; [21],2%
same,%Inh,[17]; [21],0%
same,%Inh,[18]; [21],0%
same,%Inh,[19]; [21],0%
same,%Inh,[20]; [21],10%
COc1ccc(Nc2nccc(-c3cccc(NC(=O)c4cc5cc(F)ccc5[nH]4)c3)n2)cc1 [GSK1229782],%Inh,[1]; [21],37%
same,%Inh,[2]; [21],44%
same,%Inh,[3]; [21],33%
same,%Inh,[4]; [21],0%
same,%Inh,[5]; [21],12%
same,%Inh,[6]; [21],28%
same,%Inh,[7]; [21],57%
same,%Inh,[8]; [21],10%
same,%Inh,[9]; [21],0%
same,%Inh,[10]; [21],20%
same,%Inh,[11]; [21],0%
same,%Inh,[12]; [21],37%
same,%Inh,[13]; [21],33%
same,%Inh,[14]; [21],13%
same,%Inh,[15]; [21],17%
same,%Inh,[16]; [21],32%
same,%Inh,[17]; [21],8%
same,%Inh,[18]; [21],27%
same,%Inh,[19]; [21],0%
same,%Inh,[20]; [21],0%
Cc1ccc(NC(=O)Nc2cccc(C(F)(F)F)c2)cc1 [GSK955403],%Inh,[1]; 1 µM,0%
same,%Inh,[2]; 1 µM,29%
same,%Inh,[3]; 1 µM,3%
same,%Inh,[4]; 1 µM,36%
same,%Inh,[5]; 1 µM,0%
same,%Inh,[6]; 1 µM,0%
same,%Inh,[7]; 1 µM,0%
same,%Inh,[8]; 1 µM,0%
same,%Inh,[9]; 1 µM,28%
same,%Inh,[10]; 1 µM,0%
same,%Inh,[11]; 1 µM,0%
same,%Inh,[12]; 1 µM,0%
same,%Inh,[13]; 1 µM,0%
same,%Inh,[14]; 1 µM,0%
same,%Inh,[15]; 1 µM,1%
same,%Inh,[16]; 1 µM,0%
same,%Inh,[17]; 1 µM,1%
same,%Inh,[18]; 1 µM,0%
same,%Inh,[19]; 1 µM,0%
same,%Inh,[20]; 1 µM,18%
Cc1ccc(NC(=O)Nc2cc(C(C)(C)C)nn2-c2ccccc2)cc1 [GSK1014915],%Inh,[1]; [21],0%
same,%Inh,[2]; [21],29%
same,%Inh,[3]; [21],33%
same,%Inh,[4]; [21],0%
same,%Inh,[5]; [21],14%
same,%Inh,[6]; [21],15%
same,%Inh,[7]; [21],0%
same,%Inh,[8]; [21],30%
same,%Inh,[9]; [21],0%
same,%Inh,[10]; [21],9%
same,%Inh,[11]; [21],0%
same,%Inh,[12]; [21],13%
same,%Inh,[13]; [21],0%
same,%Inh,[14]; [21],0%
same,%Inh,[15]; [21],0%
same,%Inh,[16]; [21],25%
same,%Inh,[17]; [21],13%
same,%Inh,[18]; [21],0%
same,%Inh,[19]; [21],18%
same,%Inh,[20]; [21],6%
COc1ccc(Nc2nccc(NCCNC(=O)Nc3ccccc3F)n2)cc1 [GSK1379901],%Inh,[1]; [21],0%
same,%Inh,[2]; [21],0%
same,%Inh,[3]; [21],32%
same,%Inh,[4]; [21],0%
same,%Inh,[5]; [21],100%
same,%Inh,[6]; [21],29%
same,%Inh,[7]; [21],0%
same,%Inh,[8]; [21],11%
same,%Inh,[9]; [21],3%
same,%Inh,[10]; [21],0%
same,%Inh,[11]; [21],0%
same,%Inh,[12]; [21],7%
same,%Inh,[13]; [21],99.4%
same,%Inh,[14]; [21],7%
same,%Inh,[15]; [21],0%
same,%Inh,[16]; [21],25%
same,%Inh,[17]; [21],0%
same,%Inh,[18]; [21],2%
same,%Inh,[19]; [21],0%
same,%Inh,[20]; [21],0%
Cc1cccc(-c2nc(-c3ccc(S(C)(=O)=O)cc3)sc2-c2ccnc(NCCc3ccccc3)c2)c1,%Inh,[1]; [21],0%
same,%Inh,[2]; [21],0%
same,%Inh,[3]; [21],8%
same,%Inh,[4]; [21],2%
same,%Inh,[5]; [21],12%
same,%Inh,[6]; [21],1%
same,%Inh,[7]; [21],1%
same,%Inh,[8]; [21],72%
same,%Inh,[9]; [21],2%
same,%Inh,[10]; [21],0%
same,%Inh,[11]; [21],0%
same,%Inh,[12]; [21],1%
same,%Inh,[13]; [21],8%
same,%Inh,[14]; [21],5%
same,%Inh,[15]; [21],1%
same,%Inh,[16]; [21],0%
same,%Inh,[17]; [21],0%
same,%Inh,[18]; [21],28%
same,%Inh,[19]; [21],0%
same,%Inh,[20]; [21],0%
C[C@@H]1CCCCN1c1cc(-c2ccc3c(N)n[nH]c3c2)nc(N)n1 [GSK2258759],%Inh,[1]; [21],12%
same,%Inh,[2]; [21],36%
same,%Inh,[3]; [21],12%
same,%Inh,[4]; [21],0%
same,%Inh,[5]; [21],0%
same,%Inh,[6]; [21],13%
same,%Inh,[7]; [21],13%
same,%Inh,[8]; [21],2%
same,%Inh,[9]; [21],2%
same,%Inh,[10]; [21],0%
same,%Inh,[11]; [21],0%
same,%Inh,[12]; [21],39%
same,%Inh,[13]; [21],35%
same,%Inh,[14]; [21],6%
same,%Inh,[15]; [21],0%
same,%Inh,[16]; [21],26%
same,%Inh,[17]; [21],6%
same,%Inh,[18]; [21],76%
same,%Inh,[19]; [21],0%
same,%Inh,[20]; [21],18%
Nc1ncnc2[nH]c(-c3ccccc3)nc12 [AH5015],%Inh,[1]; [21],0%
same,%Inh,[2]; [21],9%
same,%Inh,[3]; [21],67%
same,%Inh,[4]; [21],57%
same,%Inh,[5]; [21],0%
same,%Inh,[6]; [21],71%
same,%Inh,[7]; [21],7%
same,%Inh,[8]; [21],13%
same,%Inh,[9]; [21],0%
same,%Inh,[10]; [21],1%
same,%Inh,[11]; [21],0%
same,%Inh,[12]; [21],21%
same,%Inh,[13]; [21],14%
same,%Inh,[14]; [21],11%
same,%Inh,[15]; [21],0%
same,%Inh,[16]; [21],9%
same,%Inh,[17]; [21],29%
same,%Inh,[18]; [21],100%
same,%Inh,[19]; [21],5%
same,%Inh,[20]; [21],4%
Cc1cc(NCC(c2ccccc2)c2ccccc2)nc(NCc2ccc(C(F)(F)F)cc2)n1 [GW497681],%Inh,[1]; [21],18%
same,%Inh,[2]; [21],30%
same,%Inh,[3]; [21],15%
same,%Inh,[4]; [21],0%
same,%Inh,[5]; [21],37%
same,%Inh,[6]; [21],15%
same,%Inh,[7]; [21],30%
same,%Inh,[8]; [21],6%
same,%Inh,[9]; [21],0%
same,%Inh,[10]; [21],2%
same,%Inh,[11]; [21],0%
same,%Inh,[12]; [21],0%
same,%Inh,[13]; [21],34%
same,%Inh,[14]; [21],0%
same,%Inh,[15]; [21],0%
same,%Inh,[16]; [21],22%
same,%Inh,[17]; [21],0%
same,%Inh,[18]; [21],0%
same,%Inh,[19]; [21],0%
same,%Inh,[20]; [21],2%

# Reference: article PMC5540273 (PLoS ONE, 2017)
